This is part of a sample that, as a whole, favours compounds with a hit. Of some 79,000 tested, about 15% had one in any assay. Active and inactive are the calls of the source. Rule as the data show it: active = growth inhibition above about 70%; inactive = the rest.
Key:
[1] = NCI Yeast Anticancer Drug Screen. Data for the rad50 strain (AID 155);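 also: 0% = growth of vehicle-only cultures of the same strain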; conditions: S. cerevisiae rad50 strain growth inhibition, stronger effect = higher value
Summary of the method: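 Vehicle-treated cultures provide the reference for the growth inhibition reported for compound-exposed, repair-deficient yeast.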

[2] = NCI Yeast Anticancer Drug Screen. Data for the mec2-1 strain (AID 157); conditions: S. cerevisiae mec2-1 strain, stronger effect = higher value
Summary of the method: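 Strain: mec2-1 (DNA repair/cell cycle alteration). Compound exposure, then growth measured; inhibition expressed relative to vehicle.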

[3] = NCI Yeast Anticancer Drug Screen. Data for the sgs1 mgt1 strain (AID 161);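 also: 0% = growth of cultures given vehicle only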; conditions: S. cerevisiae sgs1 mgt1 strain, stronger effect = higher value
Summary of the method: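 Read-out: growth inhibition vs vehicle controls. Cells: mutant yeast strain deficient in DNA damage repair.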

[4] = NCI Yeast Anticancer Drug Screen. Data for the cln2 rad14 strain (AID 165);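 also: 0% = growth equal to vehicle treated cultures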; conditions: S. cerevisiae cln2 rad14 strain, stronger effect = higher value
Summary of the method: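 Compounds are applied to the cln2 rad14 yeast strain, and growth is then compared with that of vehicle-treated cultures to give inhibition.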

[5] = NCI Yeast Anticancer Drug Screen. Data for the bub3 strain (AID 167); conditions: S. cerevisiae bub3 mutant strain, stronger effect = higher value
Summary of the method: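 Mutant yeast screening strain plus compound; vehicle-treated cultures serve as the 0% inhibition reference.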

[6] = NCI Yeast Anticancer Drug Screen. Data for the mlh1 rad18 strain (AID 175); conditions: S. cerevisiae mlh1 rad18 strain growth inhibition, stronger effect = higher value
Summary of the method: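 Read-out is yeast growth inhibition, calculated against vehicle-only controls. The compound was applied to a strain engineered with DNA damage repair alterations.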

[7] = at 5.0 µM (retest, dose inferred, filed as 0.5)
[8] = at 50.0 µM (retest, dose inferred, filed as 5.0)

Measured: growth inhibition

Cc1c(N)nc(C2CC(=O)N2CC(N)C(N)=O)nc1C(=O)NC(C(=O)NC(C)C(O)C(C)C(=O)NC(C(=O)NCCc1nc(-c2nc(C(=O)NCCNCC(C)O)cs2)cs1)C(C)O)C(OC1OC(CO)C(O)C(O)C1OC1OC(CO)C(O)C(OC(N)=O)C1O)c1cnc[nH]1 (stereo not given)
inactive: [4]; [7] 61%
active: [1]; [7] 94% | [1]; [8] 97% | [1]; at 50.0 µM 92.7% | [2]; [7] 82% | [2]; [8] 99% | [2]; at 50.0 µM 93.3% | [3]; [7] 87% | [3]; [8] 98% | [3]; at 50.0 µM 93.3% | [4]; [8] 92% | [4]; at 50.0 µM 90.6% | [5]; [7] 77% | [5]; [8] 96% | [5]; at 50.0 µM 93.8% | [6]; [7] 97% | [6]; [8] 98% | [6]; at 50.0 µM 92.5%

CCCCCc1cc(C(=O)OC/C(C)=N/O)c2ccccc2n1
active: [1]; [8] 90% | [1]; at 50.0 µM 97.2% | [2]; [8] 95% | [2]; at 50.0 µM 97.5% | [3]; [8] 91% | [3]; at 50.0 µM 96.5% | [4]; [8] 92% | [4]; at 50.0 µM 83.2% | [5]; [8] 93% | [5]; at 50.0 µM 97.8% | [6]; [8] 93% | [6]; at 50.0 µM 97.4%
inactive: [1]; [7] -5% | [2]; [7] -9% | [3]; [7] -6% | [4]; [7] -5% | [5]; [7] -6% | [6]; [7] -6%

ClC1=C(Cl)C(Cl)(C(Cl)(Cl)Cl)C(Cl)=C1Cl
active: [1]; [7] 99% | [1]; [8] 98% | [1]; at 50.0 µM 99.6% | [2]; [7] 100% | [2]; [8] 99% | [2]; at 50.0 µM 99.6% | [3]; [7] 99% | [3]; [8] 98% | [3]; at 50.0 µM 99.7% | [4]; [7] 99% | [4]; [8] 98% | [4]; at 50.0 µM 99.4% | [5]; [7] 99% | [5]; [8] 98% | [5]; at 50.0 µM 99.7% | [6]; [7] 99% | [6]; [8] 98% | [6]; at 50.0 µM 99.4%

CCCCCCCCCCCCCCOCCS(=O)(=O)O
active: [1]; [8] 83% | [1]; at 50.0 µM 70.8% | [3]; [8] 80% | [3]; at 50.0 µM 78.8% | [5]; [8] 85% | [6]; [8] 83% | [6]; at 50.0 µM 79.4%
inactive: [1]; [7] 18% | [2]; [7] -9% | [2]; [8] 69% | [2]; at 50.0 µM 52.4% | [3]; [7] 16% | [4]; [7] -12% | [4]; [8] 61% | [4]; at 50.0 µM 38.4% | [5]; [7] 6% | [5]; at 50.0 µM 29.8% | [6]; [7] 7%

Oc1ccc(-c2ccccc2)cc1O
inactive: [1]; [7] 23% | [2]; [7] 13% | [3]; [7] 12% | [4]; [7] -3% | [4]; at 50.0 µM 1.55% | [5]; [7] -6% | [5]; at 50.0 µM 46.5% | [6]; [7] 27%
active: [1]; [8] 99% | [1]; at 50.0 µM 76.1% | [2]; [8] 100% | [2]; at 50.0 µM 82% | [3]; [8] 99% | [3]; at 50.0 µM 89% | [4]; [8] 99% | [5]; [8] 99% | [6]; [8] 99% | [6]; at 50.0 µM 81.4%

C1CCC(CC2CCC(NC3=NCCO3)CC2)CC1 (stereo not given)
active: [1]; [8] 97% | [1]; at 50.0 µM 88.6% | [2]; [8] 96% | [2]; at 50.0 µM 87.5% | [3]; [8] 99% | [3]; at 50.0 µM 87.2% | [4]; [8] 91% | [4]; at 50.0 µM 88.2% | [5]; [8] 98% | [5]; at 50.0 µM 91.2% | [6]; [8] 99% | [6]; at 50.0 µM 84.3%
inactive: [1]; [7] -23% | [2]; [7] -12% | [3]; [7] -22% | [4]; [7] -8% | [5]; [7] -35% | [6]; [7] -9%

Cc1ccccc1CN(C)CCO
inactive: [1]; [7] 0% | [1]; [8] -8% | [1]; at 50.0 µM 65.7% | [2]; [7] -1% | [2]; [8] 2% | [2]; at 50.0 µM 17.3% | [3]; [7] 2% | [3]; [8] 13% | [3]; at 50.0 µM 14.1% | [4]; [7] -8% | [4]; [8] -1% | [4]; at 50.0 µM 56.8% | [5]; [7] -5% | [5]; [8] -5% | [5]; at 50.0 µM 13.6% | [6]; [7] -5% | [6]; [8] -6% | [6]; at 50.0 µM 13.8%

N=C(N)c1ccc(-c2ccc(-c3ccc(C(=N)N)cc3)o2)cc1
active: [1]; [8] 88% | [1]; at 50.0 µM 94.8% | [2]; at 50.0 µM 89% | [3]; at 50.0 µM 90.3% | [4]; at 50.0 µM 75.5% | [5]; at 50.0 µM 92.8% | [6]; [8] 76% | [6]; at 50.0 µM 92.2%
inactive: [1]; [7] 17% | [2]; [7] -6% | [2]; [8] 52% | [3]; [7] 1% | [3]; [8] 61% | [4]; [7] -2% | [4]; [8] 35% | [5]; [7] 4% | [5]; [8] 62% | [6]; [7] -10%

NCCCCC(N)C(=O)Nc1ccc2ccccc2c1 (stereo not given)
active: [1]; [8] 91% | [1]; at 50.0 µM 99% | [2]; at 50.0 µM 99% | [3]; [8] 75% | [3]; at 50.0 µM 99.2% | [4]; at 50.0 µM 82.8% | [5]; [8] 71% | [5]; at 50.0 µM 99.3% | [6]; [8] 83% | [6]; at 50.0 µM 99%
inactive: [1]; [7] -1% | [2]; [7] -41% | [2]; [8] 37% | [3]; [7] 0% | [4]; [7] 1% | [4]; [8] 24% | [5]; [7] -9% | [6]; [7] 0%

O=[N+]([O-])c1ccc(S)c(Cl)c1
inactive: [1]; [7] 16% | [2]; [7] 20% | [3]; [7] 28% | [4]; [7] 0% | [4]; [8] 55% | [4]; at 50.0 µM 52.6% | [5]; [7] 14% | [6]; [7] 45%
active: [1]; [8] 95% | [1]; at 50.0 µM 95.5% | [2]; [8] 95% | [2]; at 50.0 µM 87.7% | [3]; [8] 95% | [3]; at 50.0 µM 90.3% | [5]; [8] 95% | [5]; at 50.0 µM 87.2% | [6]; [8] 95% | [6]; at 50.0 µM 93.5%

Source: PubChem BioAssay (NCI)
